Only some compounds are listed: those with a hit (about 0.52% of all), similar ones and a draw of the others.
Epigenetic reg: Quantitative High-Throughput Screen for Regulators of Epigenetic Control; murine LDR cells, GFP reporter derepression, 30 h; Potency, µM (highest dose often 53.9 µM), hits mostly activators; 0.2% of 280,000 active; AID 1865, 2009; note: nearly all actives have a fitted effect of over 60% in size
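Murine LDR cells carrying a silenced, genomically integrated CMV-driven GFP reporter were exposed to compound for 30 hours at 37 C. After PBS washes, GFP-positive cells (20–120 um objects) were counted by laser-scanning microplate cytometry.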
Vif-APOBEC3F blk: qHTS for Inhibitors of Vif-A3F Interactions: qHTS; HeLa A3F-eYFP + Vif (tagged APOBEC3F with the HIV-1 protein that degrades it), YFP fluorescence increase; Potency, µM (highest dose often 46.1 µM); 0.2% of 390,000 active; AID 602313, 2012; note: nearly all actives have a fitted effect of over 65% in size
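HeLa cells stably expressing A3F-eYFP plus Vif, plated and incubated overnight at 37 deg C, then exposed to compounds overnight at 37 deg C. Blocked degradation read as raised yellow fluorescence (Ex 488/Em 500-530).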
PINK1 expr mod: A Quantitative High throughput Screen to Identify Chemical Modulators of PINK1 Expression. 0.2% of 410,000 active. Potency, µM (titrated, usually from 76.6 µM), actives largely listed as activators. PINK1 immunofluorescence, high-content cytometry, 24 h; active = well fitted activation curve with a large enough effect; inconclusive = small, poorly fitted or top-dose-only effect; cell line not stated here; note: nearly all actives have a fitted effect of over 65% in size
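PINK1 protein level read as immunofluorescence by microplate cytometer in a fixed, stained stable cell line after 24 h exposure to five compound concentrations, with CCCP as control.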
Vif-A3G inh: qHTS for Inhibitors of Vif-A3G Interactions: qHTS; DNA dC->dU-editing enzyme APOBEC-3G (Homo sapiens), Q9HC16; HeLa A3G-eYFP + Vif (tagged APOBEC3G with the HIV-1 protein that degrades it), YFP fluorescence, overnight; Potency, µM (doses to about 46.1 µM), actives largely listed as inhibitors; 0.076% of 410,000 active; AID 602310, 2012; note: nearly all actives have a fitted effect of over 60% in size
Target sequence (Q9HC16 whole entry, looked up): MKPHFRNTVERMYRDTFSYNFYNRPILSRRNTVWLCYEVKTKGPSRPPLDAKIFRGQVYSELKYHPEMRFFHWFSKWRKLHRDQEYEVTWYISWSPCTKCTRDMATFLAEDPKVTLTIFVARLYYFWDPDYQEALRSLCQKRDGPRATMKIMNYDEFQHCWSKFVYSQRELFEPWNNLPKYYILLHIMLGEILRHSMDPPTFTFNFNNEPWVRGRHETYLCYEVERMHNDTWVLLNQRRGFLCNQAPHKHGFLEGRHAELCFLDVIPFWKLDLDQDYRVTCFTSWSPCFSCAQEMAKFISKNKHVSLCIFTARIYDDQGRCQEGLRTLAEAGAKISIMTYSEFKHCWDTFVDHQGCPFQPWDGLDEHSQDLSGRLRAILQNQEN
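HeLa cells stably expressing Vif and C-terminally eYFP-tagged A3G, seeded overnight at 37 deg C, then exposed to compound by pintool overnight at 37 deg C. Rise in yellow fluorescence (Ex 488/Em 500-530, Acumen) marks blocked Vif-driven A3G degradation.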
Numbers stand for hits. Unless noted, calls come from the whole dose curve; as a rule, active = well fitted curve in the direction sought with a large enough effect; inconclusive = small, poorly fitted or top-dose-only effect, or another doubt; inactive = no such curve, though single readings can be large; an effect the other way counts as inactive or inconclusive.

`CCC[N+](C)(C)c1ccc(/C=C/c2ccnc3ccccc23)cc1` gave PINK1 expr mod 3.2µM and Vif-A3G inh inactive.
For COc1cc(/C=C2\SC(=O)N(CCNC(=O)c3sc4cc(F)ccc4c3Cl)C2=O)cc(OC)c1OC the results were Epigenetic reg 18µM, Vif-APOBEC3F blk inactive, PINK1 expr mod inactive and Vif-A3G inh inactive.
Screening O=C1Nc2ccccc2/C1=C/c1cccnc1 returned Epigenetic reg inactive, Vif-APOBEC3F blk inactive, PINK1 expr mod inactive and Vif-A3G inh inactive.
CC(C)N(C(=O)[C@H]1C[C@H](CC(=O)NCC23CC4CC(CC(C4)C2)C3)C(=O)N2CCc3c([nH]c4ccc(Cl)cc34)[C@]12C)C(C)C was read as Vif-APOBEC3F blk inconclusive, PINK1 expr mod 35µM and Vif-A3G inh inactive.
CCN1/C(=C/C(C)=C/c2sc3ccccc3[n+]2CC)Sc2ccccc21 was read as Epigenetic reg inactive, Vif-APOBEC3F blk inconclusive, PINK1 expr mod inactive and Vif-A3G inh inactive.
Screening CCOc1nc(-c2ccc(OC)cc2)ccc1-c1noc(C)n1 returned Epigenetic reg inactive, Vif-APOBEC3F blk inactive, PINK1 expr mod inactive and Vif-A3G inh inactive.
`C[n+]1ccc(/C=C/c2cc[n+](C)c3ccccc23)c2ccccc21` gave PINK1 expr mod 4µM and Vif-A3G inh 13µM.
Screening CCN(N=O)c1ccc(/C=C/c2ccnc3ccccc23)cc1 returned PINK1 expr mod inactive and Vif-A3G inh inactive.
`O=C(NC1CCCCC1)C1CCN(c2nnnn2-c2ccccc2)CC1` gave Epigenetic reg inactive, Vif-APOBEC3F blk inactive, PINK1 expr mod inactive and Vif-A3G inh inactive.
`CC1=C(n2nnc3ccccc32)C(c2ccccc2)C(C#N)=C(N)O1` (stereo unspecified) gave Epigenetic reg inactive, Vif-APOBEC3F blk 25.1µM, PINK1 expr mod inactive and Vif-A3G inh inactive.
CC(=O)Nc1ccc(C2=NNC(=Nc3cccc(S(=O)(=O)N(C)C)c3)SC2)cc1 was read as Epigenetic reg inactive, Vif-APOBEC3F blk inactive, PINK1 expr mod inconclusive and Vif-A3G inh inactive.
`CN1C=C/C(=C\c2cc[n+](C)c3ccccc23)c2ccccc21` gave Epigenetic reg inactive, Vif-APOBEC3F blk inconclusive, PINK1 expr mod 5µM and Vif-A3G inh inactive.
Screening c1ccc(Cn2nnc3c(NCCN4CCOCC4)ncnc32)cc1 returned Epigenetic reg inactive, Vif-APOBEC3F blk inactive, PINK1 expr mod inactive and Vif-A3G inh inactive.
Screening O=C(C[n+]1cc(Br)cc2ccccc21)c1ccc(O)c(O)c1 returned PINK1 expr mod inactive and Vif-A3G inh inactive.
COc1ncccc1C(=O)N1CCOc2ccc(C(O)C(c3ccccc3)c3ccccc3)cc2C1 (stereo unspecified) was read as PINK1 expr mod inactive.
Screening COc1cccc(CNC(=O)c2cnn(-c3ncc4c(n3)-c3ccccc3CCC4)c2C)c1OC returned PINK1 expr mod inactive.
`COc1ccc(S(=O)(=O)Nc2nc3ccccc3nc2Nc2ccc3c(c2)OCO3)cc1` gave Epigenetic reg inactive.
`CC(=O)c1ccc2cccc3c2c1N=CN3C` gave Epigenetic reg inactive, Vif-APOBEC3F blk inconclusive and Vif-A3G inh 13µM.
Screening O=C1c2ccc([N+](=O)[O-])cc2C(=O)N1c1ccc(Cl)cn1 returned Epigenetic reg inactive, Vif-APOBEC3F blk inactive, PINK1 expr mod inactive and Vif-A3G inh inactive.
Screening CC(=O)Oc1ccc2c(=O)c(-c3ccccc3)coc2c1 returned Epigenetic reg inactive, Vif-APOBEC3F blk inactive, PINK1 expr mod inactive and Vif-A3G inh inactive.
`Cc1ccc2nc(/C(C#N)=C\c3ccc([N+](=O)[O-])o3)[nH]c2c1` gave Epigenetic reg 1µM, Vif-APOBEC3F blk inconclusive, PINK1 expr mod inconclusive and Vif-A3G inh 6.3µM.
Cc1cc(N2CCC(C)CC2)nc(-c2ccccc2O)n1 was read as Epigenetic reg inactive, Vif-APOBEC3F blk inactive, PINK1 expr mod inactive and Vif-A3G inh inactive.
`CCN(CC(=O)NCc1ccc(F)cc1)C(=O)/C=C/c1ccc(OC)c(S(=O)(=O)NC(C)C)c1` gave Vif-APOBEC3F blk inactive, PINK1 expr mod inactive and Vif-A3G inh 2.8µM.
For COc1ccc(-c2ccc(-c3noc(C)n3)c(OC)n2)cc1 the results were Epigenetic reg inactive, Vif-APOBEC3F blk inactive, PINK1 expr mod 16µM and Vif-A3G inh inactive.
